Experimental data: the supplement of paper PMC10981050
“And” between values parts separate entries of the source, which are not always exact repeats. Equal entries are not always repeated. Structures can show the parent of a compound that is named as a salt.

Legend:
Assay in all cases: cell viability relative to vehicle control; higher = less cytotoxic
Conditions in all cases: 10 µM
[1] = system: K562
Procedure, shortened: (§1)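 After removal of identity-inconsistent compounds, the Selleck bioactive, kinase and epigenetic probe libraries were screened on CRISPR-edited mutant clones and isogenic wild-type clones of four leukaemia lines. Plates were 384-well, each well holding 2000 cells in 50 µL medium and receiving a single 10 µM acoustically dispensed dose. CellTiter-Glo luminescence was read 48 h later, after the supernatant was taken off. Genedata Screener was used to express viability as percent of the on-plate vehicle control.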

[2] = system: MARIMO
Procedure, shortened: as §1

[3] = system: MOLM14
Procedure, shortened: as §1

[4] = system: OCI-AML2
Procedure, shortened: as §1

Compound | cell viability ([1]; SRSF2 genotype: SRSF2 P95H/wt) | cell viability ([1]; SRSF2 genotype: SRSF2 wt/wt) | cell viability ([2]; SRSF2 genotype: SRSF2 P95H/wt) | cell viability ([2]; SRSF2 genotype: SRSF2 wt/wt) | cell viability ([3]; SRSF2 genotype: SRSF2 P95H/wt) | cell viability ([3]; SRSF2 genotype: SRSF2 wt/wt) | cell viability ([4]; SRSF2 genotype: P95H/wt) | cell viability ([4]; SRSF2 genotype: wt/wt)
CCCSc1nc(N[C@@H]2C[C@H]2c2ccc(F)c(F)c2)c2nnn([C@@H]3C[C@H](OCCO)[C@@H](O)[C@H]3O)c2n1 [Ticagrelor] | 77.4% and 77.6% | 70.3% | 86.9% | 86.5% | 74.5% | 85.9% | 71.5% | 70%
CC/C(=C(\c1ccc(O)cc1)c1ccc(OCCNC)cc1)c1ccccc1 [Endoxifen HCl] | 21% and 29.8% | 24.5% | 66% | 59.9% | 23.2% | 29.7% | 17% | 38.1%
COc1cc2ncnc(Nc3cccc(Cl)c3F)c2cc1OC(=O)N1CCN(C)C[C@H]1C | 84.8% and 93.4% | 101% | 104% | 106% | 77.9% | 87.3% | 89.8% | 75.7%
CC1(C)CC[C@]2(C(=O)O)CC[C@]3(C)C(=CC[C@@H]4[C@@]5(C)CC[C@H](O)C(C)(C)[C@@H]5CC[C@]43C)[C@@H]2C1 [Oleanolic Acid (Caryophyllin)] | 96.5% and 91.2% | 87.9% | 80.7% | 82.8% | 85.6% | 94.7% | 66.8% | 82.7%
CCCCCCCCCCCCCCCCCCCCCC(=O)O [Behenic Acid] | 101% and 91.8% | 103% | 97.7% | 112% | 104% | 108% | 91.8% | 102%
CC1CCN(CC[C@H]2CCCN2S(=O)(=O)c2cccc(O)c2)CC1 | 101% | 95% | 97.8% | 106% | 96.5% | 103% | 92.9% | 98.7%
CC1(C)OCCn2c1nc1c(N3CCOCC3)nc(-c3cnc(N)nc3)nc12 | 47.1% and 53.8% | 55% | 45.7% | 36% | 27.3% | 23.9% | 11.2% | 19.6%
C[C@@H](Oc1cc(-c2cnn(C3CCNCC3)c2)cnc1N)c1c(Cl)ccc(F)c1Cl | 1.39% and 1.02% | 1.8% | 23.6% | 16.2% | 0.46% | 0.63% | 0.4% | 1.89%
C=CC(=O)Nc1cc2c(Nc3ccc(F)c(Cl)c3)ncnc2cc1OCCCN1CCOCC1 [CI-1033 (Canertinib)] | 66.7% and 78.1% | 61.7% | 52% | 61.5% | 12.8% | 15.9% | 27.6% | 31.4%
